Source: PubChem (National Center for Advancing Translational Sciences (NCATS))
Hits are enriched below; roughly 8% of the tested compounds scored in any of these assays.
SW480 rereplic – A quantitative high throughput screen for small molecules that induce DNA re-replication in SW480 colon adenocarcinoma cells | SW480 DNA re-replication, Hoechst DNA content imaging, 48 h | 340,000 tested, 1.8% active | Potency, µM (titrated, usually from 46.1 µM), inactives show at the highest dose re-replication activation, usual class: activators; note: % of control where 0% means no effect; nearly all actives have a fitted effect of over 55% in size
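Treated cells incubate 48 hr (37 C, 5% CO2), are stained 40 min with Hoechst, and nuclear fluorescence is enumerated; a rise in nuclei with high DNA signal marks re-replication.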
KB-3-1 tox – qHTS assay for MDR1-selective chemotherapeutics: Primary screen using the parental adenocarcinoma cell KB-3-1 | KB-3-1 viability, CellTiter-Glo ATP luminescence, 72 h | Potency, µM (series often up to 46.1 µM), actives largely listed as cytotoxic | 400,000 tested, 1.4% active; note: % is set by controls: 0 for no effect and ±100 for the full control effect; nearly all actives have a fitted effect of over 60% in size
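Using CellTiter-Glo luminescence, growth of non-resistant KB-3-1 adenocarcinoma cells is assessed 72 h after pin-tool compound addition at 37 °C. Normalized responses across the concentration series yield fitted curves.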
KB-V1 MDR tox – qHTS assay for MDR1-selective chemotherapeutics: Primary screen using the drug-selected MDR subline cells KB-V1. KB-V1 MDR cells viability, CellTiter-Glo, 72 h. Potency, µM (highest dose often 46.1 µM), most hits filed as cytotoxic. 400,000 tested, 3.4% active. AID 1347076, 2019; note: % is set by controls: 0 for no effect and ±100 for the full control effect; nearly all actives have a fitted effect of over 60% in size
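Luminescent ATP read-out (CellTiter-Glo, 10 min) measures survival of drug-selected KB-V1 MDR cells after 72 h, 37 degrees C compound exposure. Medium: phenol-red-free DMEM, 10% FBS. Values from fitted concentration-response curves.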
MCF10A rerep – A quantitative high throughput screen for small molecules that induce DNA re-replication in MCF 10a normal breast cells; MCF 10A DNA re-replication, Hoechst nuclear intensity, 48 h; 350,000 tested, 2.9% active; Potency, µM (highest dose often 46.1 µM), without a hit: top-dose activity, positive = re-replication, actives largely listed as activators; AID 624296, 2012; note: % of control where 0% means no effect; nearly all actives have a fitted effect of over 50% in size
HT1080-NT tox – qHTS for induction of synthetic lethality in tumor cells producing 2HG: qHTS for the HT-1080-NT fibrosarcoma cell line | HT-1080-NT fibrosarcoma viability, CellTiter-Glo ATP luminescence, 48 h | Potency, µM (titrated, usually from 46.1 µM), for inactives: at the top dose activity, negative = less viability, usual class: cytotoxic | 360,000 tested, 1.6% active;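 note: NT is the 2HG producing partner of a matched IDH1 knockdown line; 0% = DMSO-treated cells and -100% = media-only wells without cells; nearly all actives have a fitted effect of over 55% in size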
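750 cells/well, RPMI + 5% FBS; 2 h settle, compound pin-transfer, 48 h at 37 degrees C. CellTiter-Glo 10 min RT, luminescence. Normalized to DMSO and media-only wells.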
HT1080 IDH1KD tx – qHTS for induction of synthetic lethality in tumor cells producing 2HG: qHTS for the HT-1080-IDH1KD cell line; 360,000 tested, 2% active; Potency, µM (highest dose often 46.1 µM), without a hit: at the top dose activity, negative = toxicity, actives largely listed as cytotoxic; HT-1080 IDH1 knockdown viability, ATP luminescence, 48 h;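 note: 0% = DMSO wells and -100% = cell-free medium wells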
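IDH1KD HT-1080 cells, 750/well, RPMI + 5% FBS; compound pinned after 2 h settling; 48 h, 37 °C; CellTiter-Glo luminescence; % activity normalised to DMSO and no-cell wells; curves fitted, classed by r2 and efficacy.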
Starred values were filed as active, the others as inactive; i = inactive; u = inconclusive; x = no result shown; ! = a repeat was not active. Calls come from the whole dose curve; as a rule, active = well fitted curve in the direction sought with a large enough effect; inconclusive = small, poorly fitted or top-dose-only effect, or another doubt; inactive = no such curve, though single readings can be large; an effect the other way counts as inactive or inconclusive. Potency is the fitted concentration of half-maximal effect.

SMILES	SW480 rereplic	KB-3-1 tox	KB-V1 MDR tox	MCF10A rerep	HT1080-NT tox	HT1080 IDH1KD tx
COc1ccccc1NC(=O)Cn1c(=O)n(CC(=O)NCc2ccccc2Cl)c(=O)c2sccc21	x	i	i	x	x	x
COc1cccc(-c2nnc(SCC(=O)N(C(C)C)C(C)C)o2)c1	0%	i	18µM*	u	0%	-1%
O=[N+]([O-])c1cccc(CON=Cc2cc(Cl)ccc2O)c1	x	i	i	x	-1%	-6%
COc1ccc(CNC(=O)N2CCN(c3cccc(Cl)c3)CC2)cc1OC	-5%	i	u	16%	5%	-5%
CCN(CC)C(=S)NC(=O)c1ccc(Cl)cc1Cl	-3%	i	i	-2%	7.1µM*	3.5µM*
COC(=O)c1ccccc1SCC(=O)Nc1ccc(N2CCOCC2)cc1	0%	i	i	6%	1%	-1%
CCc1ccc(Cc2cnc(NC(=O)c3ccc4c(c3)CC(c3ccccc3)OC4=O)s2)cc1 (stereo not given)	x	i	i	x	x	x
Cc1ccc(Sc2cnccc2C#N)cc1	-2%	i	i	-2%	6%	13%
COCC(=O)N/N=C\c1cccc(OC)c1OC/C=C/c1ccccc1	16µM*	u	i	11%	-25%	-30%
O=S(=O)(N1CCCCC1)N1CCN(CC(O)COc2ccc3cc(Br)ccc3c2)CC1 (stereo not given)	1%	u	u	-2%	-15%	-28%
COc1cc(OC)c(OC)cc1/C=C1\CC(C)C/C(=C\c2cc(OC)c(OC)cc2OC)C1=O (stereo not given)	u	u	i	16µM*	u	u
Fc1ccccc1-c1ccc(/C=N/Nc2nc3ccccc3[nH]2)o1	u	u	u	18µM*	u	26µM*
O=C1C=C(C2CCCCC2)C(=O)c2ccccc21	u	i	i	u	2%	1%
COC(=O)N=Nc1c(O)n(Cc2ccccc2)c2ccccc12	13%	i	i	13%	u	10%
CCCOc1ccc(C(=O)NC(=S)Nc2nc(C)c(C(=O)N(C)C)s2)cc1	-8%	i	21µM*	0%	u	-20%
CCOC(=O)[C@]12Cc3c(cc(OC)c(OC)c3OC)[C@H]1N(Cc1ccccc1)C(=O)c1cc(OC)ccc12	x	4.6µM*	u	x	18µM*	u
COc1ccc(-c2ccc(-c3cc(=O)oc4cc(OC)c(OC)c(OC)c34)cc2)cc1F	-16%	i	i	u	-1%	-1%
CCC(C)Sc1cccc(-c2nc3ccccn3c2NCc2ccccc2)c1 (stereo not given)	1%	i	u	18µM*	-20%	-7%
Fc1ccc(C(Nc2ccccc2Cl)c2nnc(-c3ccccc3Cl)o2)cc1 (stereo not given)	x	i	i	x	x	x
Fc1ccc(-c2csc(Nc3ccccn3)n2)c(F)c1	-1%	18µM*	u	u	u	u
O=C(Nc1c(C(=O)Nc2ccc(F)cc2)oc2ccccc12)c1cc2ccccc2o1	x	i	i	x	x	x
COC(=O)N/N=C/c1ccc(-c2cc(Cl)ccc2Cl)o1	-3%	u	21µM*	u	-2%	2%
Cn1nc(C(=O)NC2CCCCC2)c2ccccc2c1=O	-3%	i	16µM*	3%	2%	-2%
CC(=O)c1ccc(NC(=O)c2ccc([N+](=O)[O-])o2)cc1	20%	u	u	4.6µM*	u	18µM*
CC(=O)c1ccc(Nc2nc(C(N)Cc3ccc(Cl)cc3)cs2)cc1 (stereo not given)	x	u	i	x	23µM*	u
SMILES	SW480 rereplic	KB-3-1 tox	KB-V1 MDR tox	MCF10A rerep	HT1080-NT tox	HT1080 IDH1KD tx
COc1ccc(C)cc1N(C(=O)c1snc(C(N)=O)c1N)C(C(=O)NC1CCCCC1)c1ccc(C)o1 (stereo not given)	u	u	21µM*	26%	u	u
Cc1c(C(=O)NCc2cccs2)sc(=O)n1Cc1ccc(S(=O)(=O)N(C)C)cc1	x	u	u	x	-2%	-13%
COc1ccc(/C=N/NC(=O)C(C)n2cnc3ccccc3c2=O)cc1 (stereo not given)	-5%	i	i	-16%	1%	0%
COc1ccc(NC(=O)Cn2c(SCc3cccc(Cl)c3)nc3ccncc32)c(OC)c1OC	x	i	i	x	x	x
COc1ccc(CCN(Cc2cc3cc(C)c(C)cc3nc2Cl)C(=O)C2CC2)cc1	u	i	i	-1%	5%	8%
Cc1nc(N)nc(N)c1-c1ccc([N+](=O)[O-])cc1	14%	i	i	17%	-2%	10µM*
CCOC(=O)c1sc(NC(=O)c2ccc(S(=O)(=O)N3CCCCC3)cc2)nc1-c1ccccc1	-3%	i	u	-6%	11%	12%
Cc1cc[n+](CCC2CCCCC2)c2ccccc12	x	2.1µM*	i	x	x	x
COc1ccc(/C=C/C(=O)Nc2ccc(S(=O)(=O)Nc3onc(C)c3C)cc2)cc1OC	-16%	x	x	u	0%	0%
Cc1ccc(-c2nn3c(C)nnc3c3ccccc23)cc1S(=O)(=O)NC(C)(C)CO	0%	i	i	11µM*	-10%	u
COc1ccc(-c2nnn3c2nc(NCc2ccccc2)c2ccccc23)cc1	u	i	i	1.6µM*	6%	0%
CCc1ccccc1NC(=O)Nc1cc(C(=O)NCc2ccccc2OC)ccc1N1CCCC1	x	i	i	x	x	x
CCOC(=O)c1csc(NC(=O)COc2ccc(Cl)cc2Cl)n1	-9%	i	23µM*	15%	0%	-2%
CCOc1c(Br)cc(C2CC(=O)Nc3cc(OC)c(OC)cc32)cc1OC (stereo not given)	-11%	i	i	0%	-29%	u
COc1ccc(CNc2ncnc3onc(-c4ccc(F)cc4)c23)cc1	x	i	u	x	x	x
O=S(=O)(c1ccc2nc(Nc3ccccc3)ccc2c1)N1CCCCC1	2.8µM*	u	i	u	u	26µM*
CC(C)c1ccc(NS(=O)(=O)c2ccc3[nH]cc(C(=O)NCC4CCCO4)c(=O)c3c2)cc1 (stereo not given)	x	i	u	x	x	x
Cc1ccc(N/N=C/c2ccncc2)cc1	7%	i	i	25%	u	u
